Test results taken from PubChem BioAssay (EPA / NIEHS).
Inconclusive results are not listed. The source made the active and inactive calls. The calls were made as follows: active = hit-call score of the fitted dose curve at least 0.9, where 1 is the maximum; inconclusive = response in the unintended direction; inactive = score below 0.9.

molecular target: Nuclear receptor subfamily 1 group I member 2 (Homo sapiens) (UniProt O75469); assay: ATG_PXR_TRANS: Attagene TRANS-FACTORIAL HepG2 Assay for human Pregnane X Receptor (PXR) (AID 2283008)
Outline: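 Multiplexed TRANS reporter panel in HepG2; this component tracks PXR-Gal4-driven reporter mRNA after 24 h dosing, measured by RT-PCR with capillary electrophoresis fluorescence, fitted against DMSO.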

Sequence of Nuclear receptor subfamily 1 group I member 2 (Homo sapiens) (O75469 whole entry, looked up, the tested form may be a part): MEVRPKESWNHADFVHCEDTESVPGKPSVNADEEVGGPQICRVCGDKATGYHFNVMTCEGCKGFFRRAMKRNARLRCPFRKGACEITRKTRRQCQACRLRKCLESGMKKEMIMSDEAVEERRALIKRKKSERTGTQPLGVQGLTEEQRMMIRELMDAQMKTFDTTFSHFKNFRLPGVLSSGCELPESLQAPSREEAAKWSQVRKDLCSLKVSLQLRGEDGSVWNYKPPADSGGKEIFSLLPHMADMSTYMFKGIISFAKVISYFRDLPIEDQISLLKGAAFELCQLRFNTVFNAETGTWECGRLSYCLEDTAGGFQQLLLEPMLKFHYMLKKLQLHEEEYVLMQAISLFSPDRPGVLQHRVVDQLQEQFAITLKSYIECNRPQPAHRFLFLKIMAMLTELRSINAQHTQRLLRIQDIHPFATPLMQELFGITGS

| SMILES | outcome |
| --- | --- |
| OC(O)(C(F)C(O)(O)C(F)(F)F)C(F)(F)F | inactive |
| NC(=O)N1c2ccccc2C=Cc2ccccc21 | inactive |

molecular target: human Retinoic Acid Receptor gamma (RARg), RARG (gene 5916) (UniProt P13631); assay: ATG_RARg_TRANS: Attagene TRANS-FACTORIAL HepG2 Assay for human Retinoic Acid Receptor gamma (RARg) (AID 2283009)
Outline: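 Gain-of-signal relative to DMSO is reported from fluorescent capillary electrophoresis of RT-PCR reporter products. These came from HepG2 cells expressing transfected RARg-GAL4 chimeras with UAS reporters, harvested 24 h after dosing.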

Sequence of human Retinoic Acid Receptor gamma (RARg), RARG (gene 5916) (P13631 whole entry, looked up, the tested form may be a part): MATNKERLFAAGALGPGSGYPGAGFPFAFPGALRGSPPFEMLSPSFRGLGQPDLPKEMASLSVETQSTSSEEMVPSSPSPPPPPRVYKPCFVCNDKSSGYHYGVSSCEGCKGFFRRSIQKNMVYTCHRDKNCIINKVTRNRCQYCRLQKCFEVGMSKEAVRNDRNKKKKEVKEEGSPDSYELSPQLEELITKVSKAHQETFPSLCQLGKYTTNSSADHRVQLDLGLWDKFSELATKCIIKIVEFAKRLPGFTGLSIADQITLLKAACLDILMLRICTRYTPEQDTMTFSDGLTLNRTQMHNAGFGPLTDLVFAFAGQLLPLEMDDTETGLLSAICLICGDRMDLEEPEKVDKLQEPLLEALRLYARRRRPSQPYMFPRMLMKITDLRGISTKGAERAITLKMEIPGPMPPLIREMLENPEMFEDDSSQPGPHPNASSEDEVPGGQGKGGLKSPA

| SMILES | outcome |
| --- | --- |
| c1ccc2cc3ccccc3cc2c1 | inactive |
| CC(C)c1nnc2ccc(-c3ocnc3-c3cc(F)ccc3F)cn12 | inactive |
| O=C(NO)C1(NS(=O)(=O)c2ccc(Oc3ccc(F)cc3)cc2)CCOCC1 | inactive |
| OCc1c[nH]c2ccccc12 | inactive |
| OC(O)(C(F)C(O)(O)C(F)(F)F)C(F)(F)F | inactive |
| NC(=O)N1c2ccccc2C=Cc2ccccc21 | inactive |

molecular target: human RAR-related Orphan Receptor beta (RORb), RORB (gene 6096) (UniProt Q92753); assay: ATG_RORb_TRANS: Attagene TRANS-FACTORIAL HepG2 Assay for human RAR-related Orphan Receptor beta (RORb) (AID 2283010)
Outline: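 Multiplexed transcription-factor reporter assay: HepG2 cells transiently carrying NR-Gal4/GAL4-UAS constructs, 24 h treatment, mRNA quantified by RT-PCR plus capillary electrophoresis fluorescence; activity scored as induction over DMSO.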

Sequence of human RAR-related Orphan Receptor beta (RORb), RORB (gene 6096) (Q92753 whole entry, looked up, the tested form may be a part): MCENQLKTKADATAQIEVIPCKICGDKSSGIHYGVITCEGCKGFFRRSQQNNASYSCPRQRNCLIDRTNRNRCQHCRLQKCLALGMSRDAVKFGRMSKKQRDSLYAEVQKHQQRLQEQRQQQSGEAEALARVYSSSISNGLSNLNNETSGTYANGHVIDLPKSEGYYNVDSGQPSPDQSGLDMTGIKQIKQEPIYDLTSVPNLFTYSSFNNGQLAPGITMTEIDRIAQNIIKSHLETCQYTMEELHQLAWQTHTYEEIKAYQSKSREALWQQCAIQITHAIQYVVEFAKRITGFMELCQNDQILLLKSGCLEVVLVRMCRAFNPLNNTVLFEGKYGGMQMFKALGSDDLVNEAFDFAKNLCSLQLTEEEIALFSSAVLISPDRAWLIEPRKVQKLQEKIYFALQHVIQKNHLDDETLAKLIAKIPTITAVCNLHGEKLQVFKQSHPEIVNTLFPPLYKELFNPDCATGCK

| SMILES | outcome |
| --- | --- |
| OC[C@H]1O[C@@](CO)(O[C@H]2O[C@H](CO)[C@@H](O)[C@H](O)[C@H]2O)[C@@H](O)[C@@H]1O | inactive |
| O=C(O)c1ccc2c(c1)nc(C(=O)NC1CCN(C3CC3)CC1)n2Cc1cc(-c2ccc(Cl)s2)on1 | inactive |
| FC(F)(F)C(F)(F)C(F)(F)C(F)(F)C(F)(F)C(F)(F)I | inactive |
| CC(C)CCCCCCOC(=O)C1CCCCC1C(=O)OCCCCCCC(C)C (configuration not stated) | inactive |
| OCc1c[nH]c2ccccc12 | inactive |
| FC(F)(F)COC(OCC(F)(F)F)OCC(F)(F)F | inactive |
| CCCC(CCC)C(=O)O | inactive |
